Measurements taken from paper PMC7819943, “Rice protein-binding microarrays: a tool to detect cis-acting elements near promoter regions in rice”.
In all, about 39,000 sequences were measured (“fluorescence intensity (a.u.)”: median about 4,300, highest 2% from about 39,000 on). The list comes from a sample in which the highest values are over-represented; it also holds similar and randomly drawn sequences.

biological target: T1, OsSMF1 (Oryza sativa, UniProt Q6ZLB0 1-436); assay: protein-binding microarray (RPBM); PBS, 2% BSA, 51.3 ng/ul salmon testes DNA, 50 uM zinc acetate, 200 nM TF, 25 C, 1 h; high values mean tight binding; conditions: protein: recombinant; tags: N-terminal polyhistidine and DsRed monomer fusion (pET32a); chain copies: 2; label: CyDye5-dUTP incorporated in the synthesized complementary strand; 3' TTTTT single-stranded linker to array surface; dsDNA, one strand shown
T1 sequence: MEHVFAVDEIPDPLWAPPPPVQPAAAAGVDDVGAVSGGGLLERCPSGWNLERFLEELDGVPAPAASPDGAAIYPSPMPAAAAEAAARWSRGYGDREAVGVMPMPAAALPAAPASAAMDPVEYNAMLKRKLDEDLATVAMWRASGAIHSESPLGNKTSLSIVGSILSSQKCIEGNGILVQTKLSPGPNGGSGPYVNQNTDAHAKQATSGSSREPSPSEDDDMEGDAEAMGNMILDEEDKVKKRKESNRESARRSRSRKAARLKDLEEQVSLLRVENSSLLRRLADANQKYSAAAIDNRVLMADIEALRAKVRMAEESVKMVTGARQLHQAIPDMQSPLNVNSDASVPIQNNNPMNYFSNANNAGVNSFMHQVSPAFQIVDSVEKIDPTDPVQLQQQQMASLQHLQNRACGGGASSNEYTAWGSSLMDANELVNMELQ
Outline: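 Binding signal is reported as fluorescence intensity per feature (arbitrary units) from an Axon 4000B scanner. Incubation used 200 nM of each Ni–NTA-purified, N-terminally polyhistidine- and DsRed-fused transcription factor from E. coli BL21-CodonPlus on a double-stranded custom Agilent array for 1 h at 25 °C, with 50 µM zinc acetate in the buffer, followed by washing.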

| Sequence | binding signal |
| --- | --- |
| GGGAAACGAGTCAAGCTGACGTGTGCAAGAATCTCCTACACGGAGTCACCTAGTGCAG | 13500 fluorescence intensity (a.u.) |
| CACTCAAAATCTCTTTCGTGTCCACCTCACCTTGCACCACCGGAGTCACCTAGTGCAG | 4870 fluorescence intensity (a.u.) |
| CAACAAGCGGGTGGCTGGAAGGTGTGTGTGTGAGAGAGAGCGGAGTCACCTAGTGCAG | 3180 fluorescence intensity (a.u.) |
| GGATCAAATTGCCACATATGCGCCACGTTAATGCCACATCCGGAGTCACCTAGTGCAG | 8660 fluorescence intensity (a.u.) |
| CAAGTCCAAGAGCACCATAAGCTAGTGACACATAGAGCCCCGGAGTCACCTAGTGCAG | 4140 fluorescence intensity (a.u.) |
| GCTATATATTTGTTGATCAGCTAGGCTGTCAGCAGTTTAGCGGAGTCACCTAGTGCAG | 3650 fluorescence intensity (a.u.) |
| ATATTATATTAAATTTGTAGTTTTACGATAATATGGTAAACGGAGTCACCTAGTGCAG | 25400 fluorescence intensity (a.u.) |
| TTACACGTTAAGAAAGTGCTAAGTAAACAAGACTGCCTGACGGAGTCACCTAGTGCAG | 17700 fluorescence intensity (a.u.) |
| CCCAGCCCACAAAGGAAGCGAGATCACAATTTCTGGGCCGCGGAGTCACCTAGTGCAG | 3400 fluorescence intensity (a.u.) |
| TTCGTCCGTGCGTGCGTGCGTGCGCGACTCGCTCTCACACCGGAGTCACCTAGTGCAG | 10700 fluorescence intensity (a.u.) |
| CTCTGCTCTCAAATGCTCTGTGTGCGATCAGGTATTCATGCGGAGTCACCTAGTGCAG | 3270 fluorescence intensity (a.u.) |
| TCCATGGCGCCACACGTCACCACCTTCTCACACCCTCGTCCGGAGTCACCTAGTGCAG | 18400 fluorescence intensity (a.u.) |
| CGCCGAGCTGCCACGCTCGCGTCGCGTCCAGATGCGCGCGCGGAGTCACCTAGTGCAG | 3680 fluorescence intensity (a.u.) |
| CTCTGTTCACTCCACCAAACTCCTTCGATTGATCAAATGACGGAGTCACCTAGTGCAG | 47200 fluorescence intensity (a.u.) |
| TTTCAGAGTTTGAAGTTGGAAATCAACCTTGTTGTTCTCTCGGAGTCACCTAGTGCAG | 63100 fluorescence intensity (a.u.) |
| ATTAGGCTCAAAAGATTCGTCTCGCGATTTTCAGACGAGCCGGAGTCACCTAGTGCAG | 41800 fluorescence intensity (a.u.) |
| TAGTCCAATCCATCGTGTTTCCACGTGGCGACCCAACCCCCGGAGTCACCTAGTGCAG | 40000 fluorescence intensity (a.u.) |
| CCATGTTCCCAACCCCTCTCCCTCATTTTCCACGCGTATGCGGAGTCACCTAGTGCAG | 3650 fluorescence intensity (a.u.) |
| TAGGTTAGTGGTGGCTGGGTCGTCACGTCATTGCATTGCACGGAGTCACCTAGTGCAG | 3270 fluorescence intensity (a.u.) |
| AGCCAGCCCAAAAGCCACGCCGTCCACTCCATCTCCGCCTCGGAGTCACCTAGTGCAG | 48000 fluorescence intensity (a.u.) |
| ATAATGCATTTAGTATTGCCACCCTGTACTAATAGATGTTCGGAGTCACCTAGTGCAG | 3810 fluorescence intensity (a.u.) |

| Sequence | binding signal |
| --- | --- |
| AAATATAATAAATTTAATGTTAACATATTTTACACGTAAGCGGAGTCACCTAGTGCAG | 9740 fluorescence intensity (a.u.) |
| ATGATGCTGGATTGCTGGATACTGCATCAACATCATTAAGCGGAGTCACCTAGTGCAG | 44500 fluorescence intensity (a.u.) |
| TTGGCCGGTAACGCGTCATGACTCATGAGCTACTGGACTTCGGAGTCACCTAGTGCAG | 9990 fluorescence intensity (a.u.) |
| CCCGGGCCTCGCCGCGCCGCGCCACGCCACGCCTCCGCCCCGGAGTCACCTAGTGCAG | 7580 fluorescence intensity (a.u.) |
| GATGTCTTTAAAGAGGATTATATGAAATTTGAGATGAAATCGGAGTCACCTAGTGCAG | 3610 fluorescence intensity (a.u.) |
| TGCTTCTGATACTCACGTATATTTCATACACACGTGAATGCGGAGTCACCTAGTGCAG | 3210 fluorescence intensity (a.u.) |
| CCCGCCGTCGCCGGGGAAGACGACACGCCCGCCGTCCTTGCGGAGTCACCTAGTGCAG | 3580 fluorescence intensity (a.u.) |
| TAGTTATAAAGCACTGTAATTTTAGTTATAAATACAACATCGGAGTCACCTAGTGCAG | 3260 fluorescence intensity (a.u.) |
| AAAACACAGGAATGGTCGTTTGATTGGAGCGCAGGAGAAACGGAGTCACCTAGTGCAG | 64900 fluorescence intensity (a.u.) |
| TTAAAACGCATCAAGATTATAAGAGCCAAGAGAAATTGCACGGAGTCACCTAGTGCAG | 3520 fluorescence intensity (a.u.) |
| TTGCAGCATCACCTGGCGAGGCGTAGCTAGGAGATGCAGACGGAGTCACCTAGTGCAG | 40100 fluorescence intensity (a.u.) |
| GACGTGATAAAGAAGTTCAGATTTAGAAATAAATTTGAAGCGGAGTCACCTAGTGCAG | 3820 fluorescence intensity (a.u.) |
| TTTGATCACCGGTCCGGTCTTAATAACTATGTGGCAGACGCGGAGTCACCTAGTGCAG | 3660 fluorescence intensity (a.u.) |
| ATAAAGAAGGGAGGCAGCGGGCGAGCTGTAAAGGAGTACACGGAGTCACCTAGTGCAG | 32300 fluorescence intensity (a.u.) |
| GACAAGCTCGGCACCAATCTCCACAGGAGCCGCATCAGGTCGGAGTCACCTAGTGCAG | 3420 fluorescence intensity (a.u.) |
| GATCAAATTGCCACGTAAGCGCCACGTCAATGCCATGTCACGGAGTCACCTAGTGCAG | 48000 fluorescence intensity (a.u.) |
| GGTCTGGCGATGGAGCCTCCCGCCGGAGACGCCGCGCCGTCGGAGTCACCTAGTGCAG | 3540 fluorescence intensity (a.u.) |
| GTTTTGGAGGGCGGTTTTGCTGACGTGGCGCTGACATGGCCGGAGTCACCTAGTGCAG | 32800 fluorescence intensity (a.u.) |
| AGCAAACATAATTAACATATATATAATAAAGCTCAAAGAGCGGAGTCACCTAGTGCAG | 3780 fluorescence intensity (a.u.) |
| TCGGGTGAGCGAGTGAGTGGGCGAGGAGGCGCGGCGGCGGCGGAGTCACCTAGTGCAG | 3800 fluorescence intensity (a.u.) |
| ACCTGGTAACTGAACACAGGATGGAAACTCTGAATAATGACGGAGTCACCTAGTGCAG | 3250 fluorescence intensity (a.u.) |
